{"source": "PubChem BioAssay (NCI)", "note": "“And” between values parts separate entries of the source, which are not always exact repeats. Equal values may be shown once. Compounds without any hit were thinned out: in the full panel of roughly 79,000, 15% have a hit. The source made the active and inactive calls. Cut-off read from the data, not from the text of the source: active = growth inhibition above about 70%; inactive = the rest.", "data": [{"test": "NCI Yeast Anticancer Drug Screen. Data for the bub3 strain (AID 167)", "conditions": "S. cerevisiae bub3 mutant strain, at 50.0 µM (retest, dose inferred, filed as 5.0), active compounds read high", "summary_of_the_method": "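Inhibition values come from growth of compound-treated mutant yeast normalised to vehicle-treated controls.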", "values": [{"smiles": "O=C(O)C1(Cc2ccccc2)Cc2cc3c(cc2C1)CCC3", "growth inhibition": "-17% (inactive)"}, {"smiles": "CC1=C(C(=O)Nc2c(C)cccc2C)C(c2ccc3c(c2)OCO3)C(C(=O)Nc2c(C)cccc2C)=C(C)N1", "growth inhibition": "6% (inactive)"}, {"smiles": "COc1cc2c(c3c1/c(=N/N(C)C)c1ccccc1n3C)C=CC(C)(C)O2", "growth inhibition": "96% (active)"}, {"smiles": "CC(=O)Nc1nc(N)c2ncn(C3OC(C(O)CO)C(O)C3O)c2n1", "note": "(configuration not stated)", "growth inhibition": "0% (inactive)"}, {"smiles": "CC(C)(Cc1nocc1C(C)(C)CC#N)c1cc(CC(C)(C)C2(C)OCCO2)no1", "growth inhibition": "-6% (inactive)"}, {"smiles": "CCOC(=O)c1c[nH]c2c(ccc3cccnc32)c1=O", "growth inhibition": "48% (inactive) and 43% (inactive)"}, {"smiles": "Cc1ncc(C[n+]2cccc(CCO)c2C)c(N)n1", "growth inhibition": "14% (inactive) and 36% (inactive)"}, {"smiles": "Clc1ccc2c(c1)[nH]c1c2nc2ccccn21", "growth inhibition": "97% (active)"}, {"smiles": "O=C(O)c1ccccc1C(=O)O", "growth inhibition": "-6% (inactive)"}, {"smiles": "COC1/C=C/OC2(C)Oc3c(C)c(O)c4c(c3C2=O)C(=O)C=C(NC(=O)/C(C)=C\\C=C\\C(C)C2OC(C)(C)OC(C2C)C(C)C(OC(C)=O)C1C)C4=O", "note": "(configuration not stated)", "growth inhibition": "74% (active)"}, {"smiles": "CCN(CC)CCCn1c2cc(=O)c(=O)cc-2[nH]c2cc(C)ccc21", "growth inhibition": "51% (inactive)"}, {"smiles": "O=[N+]([O-])c1ccc(N/N=C/CC(O)(C(F)(F)F)C(F)(F)F)c([N+](=O)[O-])c1", "growth inhibition": "98% (active)"}, {"smiles": "OCc1ccccc1C(c1ccccc1)c1ccccc1", "growth inhibition": "99% (active)"}, {"smiles": "COc1ccc2[nH]c3c(C)c4ccncc4c(C)c3c2c1", "growth inhibition": "99% (active)"}, {"smiles": "CC(C)CCC[C@@H](C)[C@H]1CC[C@H]2[C@@H]3CC=C4N5CCCN=C5CC[C@]4(C)[C@H]3CC[C@]12C", "growth inhibition": "97% (active)"}, {"smiles": "CC(C)CCCC(C)C1CCC2C3CC=C4CC([n+]5cccc6ccccc65)CCC4(C)C3CCC12C", "note": "(configuration not stated)", "growth inhibition": "89% (active)"}, {"smiles": "O=C1/C(=C/c2ccc(Cl)cc2)CNC/C1=C\\c1ccc(Cl)cc1", "growth inhibition": "85% (active) and 95% (active)"}, {"smiles": "CCn1c2ccccc2c2ccc(N=Cc3ccc(N(C)C)cc3)cc21", "growth inhibition": "25% (inactive)"}, {"smiles": "O=C1NC(=O)c2cc([N+](=O)[O-])ccc21", "growth inhibition": "13% (inactive)"}, {"smiles": "O=c1[nH]c(SCc2c(Cl)c(Cl)c(Cl)c(Cl)c2Cl)nc(=S)[nH]1", "growth inhibition": "55% (inactive)"}, {"smiles": "Cn1c2nc3ccccc3c-2cc2ccccc21", "growth inhibition": "83% (active)"}, {"smiles": "O=Cc1cc(Br)ccc1O", "growth inhibition": "97% (active) and 88% (active)"}]}]}
